mHTT-CaM PPI inh – mHTT-calmodulin interaction abrogation; 190,000 tested, 3.6% active; inhibition, % at 15 µM; P42858; AID 1671202; AlphaScreen His-mHTT/GST-CaM binding, luminescence
Target sequence (P42858 whole entry, looked up, change not shown): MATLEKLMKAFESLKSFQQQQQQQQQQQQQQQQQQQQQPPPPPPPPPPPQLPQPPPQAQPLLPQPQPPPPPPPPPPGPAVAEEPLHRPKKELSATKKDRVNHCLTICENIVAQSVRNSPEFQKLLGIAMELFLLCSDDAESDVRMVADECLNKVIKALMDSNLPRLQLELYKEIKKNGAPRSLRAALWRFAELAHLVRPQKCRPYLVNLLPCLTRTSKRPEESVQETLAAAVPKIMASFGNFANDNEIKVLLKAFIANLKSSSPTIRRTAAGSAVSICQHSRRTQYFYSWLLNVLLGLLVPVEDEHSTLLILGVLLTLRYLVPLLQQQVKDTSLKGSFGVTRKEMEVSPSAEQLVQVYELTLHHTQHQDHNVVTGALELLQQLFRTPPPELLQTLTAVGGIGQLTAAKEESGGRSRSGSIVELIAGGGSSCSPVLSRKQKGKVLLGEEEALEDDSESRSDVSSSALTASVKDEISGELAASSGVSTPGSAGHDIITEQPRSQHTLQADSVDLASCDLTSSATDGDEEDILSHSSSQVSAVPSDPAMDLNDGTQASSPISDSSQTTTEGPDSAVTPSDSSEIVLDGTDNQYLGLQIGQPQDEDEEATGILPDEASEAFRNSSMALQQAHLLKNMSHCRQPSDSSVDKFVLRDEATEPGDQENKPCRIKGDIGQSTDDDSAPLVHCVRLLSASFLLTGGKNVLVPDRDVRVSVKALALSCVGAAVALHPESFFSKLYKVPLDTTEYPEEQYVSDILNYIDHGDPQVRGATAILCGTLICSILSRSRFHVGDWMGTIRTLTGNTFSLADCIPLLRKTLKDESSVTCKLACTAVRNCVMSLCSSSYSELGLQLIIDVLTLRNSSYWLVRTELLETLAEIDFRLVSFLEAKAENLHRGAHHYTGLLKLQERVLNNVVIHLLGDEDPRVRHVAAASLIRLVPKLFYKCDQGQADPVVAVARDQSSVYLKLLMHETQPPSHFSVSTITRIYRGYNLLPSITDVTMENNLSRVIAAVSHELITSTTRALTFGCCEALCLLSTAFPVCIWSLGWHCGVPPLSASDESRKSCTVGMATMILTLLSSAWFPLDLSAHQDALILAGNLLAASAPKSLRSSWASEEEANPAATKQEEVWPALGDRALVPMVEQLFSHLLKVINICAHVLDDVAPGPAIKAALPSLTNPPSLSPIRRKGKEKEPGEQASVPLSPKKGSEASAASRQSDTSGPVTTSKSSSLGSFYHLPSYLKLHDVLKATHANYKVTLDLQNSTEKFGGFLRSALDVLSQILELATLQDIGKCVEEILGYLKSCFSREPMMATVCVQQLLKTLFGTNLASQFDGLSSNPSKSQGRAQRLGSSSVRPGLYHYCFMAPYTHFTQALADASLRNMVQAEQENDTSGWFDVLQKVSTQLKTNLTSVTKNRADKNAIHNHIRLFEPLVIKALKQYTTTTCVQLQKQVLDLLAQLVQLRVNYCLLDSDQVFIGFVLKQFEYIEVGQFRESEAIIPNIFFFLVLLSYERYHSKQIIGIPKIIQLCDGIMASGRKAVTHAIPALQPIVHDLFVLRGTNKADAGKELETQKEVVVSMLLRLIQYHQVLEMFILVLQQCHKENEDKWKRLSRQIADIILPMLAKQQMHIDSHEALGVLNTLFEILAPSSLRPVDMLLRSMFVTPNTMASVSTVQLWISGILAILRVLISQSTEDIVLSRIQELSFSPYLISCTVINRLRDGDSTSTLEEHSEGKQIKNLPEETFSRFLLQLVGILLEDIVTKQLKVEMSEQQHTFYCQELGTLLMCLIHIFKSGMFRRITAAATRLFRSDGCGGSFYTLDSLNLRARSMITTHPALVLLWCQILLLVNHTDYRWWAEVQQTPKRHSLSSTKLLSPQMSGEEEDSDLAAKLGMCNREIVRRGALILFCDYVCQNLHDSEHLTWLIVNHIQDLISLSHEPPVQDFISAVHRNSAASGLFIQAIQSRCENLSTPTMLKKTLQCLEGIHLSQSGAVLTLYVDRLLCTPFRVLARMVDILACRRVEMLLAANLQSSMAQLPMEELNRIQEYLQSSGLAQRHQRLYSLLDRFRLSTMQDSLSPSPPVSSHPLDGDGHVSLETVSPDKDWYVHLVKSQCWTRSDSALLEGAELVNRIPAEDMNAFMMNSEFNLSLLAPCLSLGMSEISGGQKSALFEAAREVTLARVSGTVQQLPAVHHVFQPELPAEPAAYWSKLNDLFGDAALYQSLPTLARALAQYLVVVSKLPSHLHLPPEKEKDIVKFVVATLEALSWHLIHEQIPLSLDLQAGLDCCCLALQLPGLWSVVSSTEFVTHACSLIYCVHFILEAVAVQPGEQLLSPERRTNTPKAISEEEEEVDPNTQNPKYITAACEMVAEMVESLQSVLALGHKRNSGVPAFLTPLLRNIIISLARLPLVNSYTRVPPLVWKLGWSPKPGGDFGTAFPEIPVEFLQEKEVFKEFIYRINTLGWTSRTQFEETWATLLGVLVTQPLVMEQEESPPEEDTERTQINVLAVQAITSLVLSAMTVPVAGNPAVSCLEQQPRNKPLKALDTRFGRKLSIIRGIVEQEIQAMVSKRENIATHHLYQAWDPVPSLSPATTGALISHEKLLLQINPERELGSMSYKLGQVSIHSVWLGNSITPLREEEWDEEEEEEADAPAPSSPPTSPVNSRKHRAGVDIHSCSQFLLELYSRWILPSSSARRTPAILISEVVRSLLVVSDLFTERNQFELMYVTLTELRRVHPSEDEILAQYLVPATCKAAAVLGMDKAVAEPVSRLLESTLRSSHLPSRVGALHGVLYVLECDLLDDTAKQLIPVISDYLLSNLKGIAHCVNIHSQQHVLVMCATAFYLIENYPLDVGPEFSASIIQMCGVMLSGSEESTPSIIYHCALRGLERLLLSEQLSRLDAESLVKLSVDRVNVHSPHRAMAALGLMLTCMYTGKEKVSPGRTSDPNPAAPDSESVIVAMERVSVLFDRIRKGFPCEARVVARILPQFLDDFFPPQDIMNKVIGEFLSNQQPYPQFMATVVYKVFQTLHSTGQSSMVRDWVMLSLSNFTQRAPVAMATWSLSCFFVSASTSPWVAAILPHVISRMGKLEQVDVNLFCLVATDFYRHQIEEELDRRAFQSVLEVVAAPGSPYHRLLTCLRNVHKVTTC
Pf apPOL block – Pf-apPOL DNA polymerase inhibition; 210,000 tested, 0.25% active; Recombinant Pf-apPOL, molecular beacon fluorescence, 1.5 h; inhibition, % at 10 µM
Of the large screens only hits and unclear results are named; the others gave an inactive call. A selection: hits, their analogues and other compounds. The true share with any hit is near 3.6%. No stated cut-off is given here; in the data, active means inhibition above about 50%; inactive means the rest.

Cc1cccc(C2=NN(C(=O)CN3CCOCC3)C(c3ccccc3F)C2)c1 (centres undefined)	none
CCCCN(CC)C(=O)CSc1nc2n[nH]c(C)c2c(=N)n1-c1cccc(C)c1	none
COc1ccc(-c2cc3nn(CC(=O)N4CCc5ccccc54)c(=O)n3c(C)n2)cc1	none
Cc1ccc2nsnc2c1NC(=O)c1cc(I)ccc1Cl	none
CCCCC[C@@H](C)N1C[C@H](COCc2ccccc2)Oc2cc(N3CCC[C@@H]3CO)ccc2S1(=O)=O	none
O=C(c1ccc(OCC2CCN(C(=O)c3ccco3)CC2)cc1)N1CCOCC1	none
O=C(Nc1ccc([N+](=O)[O-])cc1NC(=O)C1CCCCC1)C1CCCCC1	none
O=C1N=C(N2CCOCC2)S/C1=C\c1ccccc1	none
COc1cc(C2C3=C(CCCC3=O)NC3=C2C(=O)c2ccccc23)ccc1O (centres undefined)	none
CN(CCNC(=O)C1CCN(c2cncnc2N2CCOCC2)CC1)C1CCCCC1	none
Fc1cccc2c1N[C@@H](c1c3ccccc3cc3ccccc13)[C@H]1CC=C[C@@H]21	none (no result: Pf apPOL block)
CCOC(=O)c1ccc(-n2c(C)ccc2C)cc1	none (no result: mHTT-CaM PPI inh)
O=C(Nc1cccc(Cl)c1)N1CCC2(CC1)Nc1ccccc1-n1cccc12	none
COc1ccccc1CNC(=O)c1cnn2c3c(cnc12)CCCC3	none
O=C(Nc1ccc2c(N3CCOCC3)ncnc2c1)c1cccc(Br)c1	mHTT-CaM PPI inh 53.6
CC(C)c1ccc(C2C3=C(CCCC3=O)NC3=C2C(=O)c2ccccc23)cc1 (centres undefined)	mHTT-CaM PPI inh 75.0
CCn1cnc2c1c(=O)n(C1CC1)c(=O)n2-c1cccc(C)c1	none
O=C(CCCc1ccccc1)N1CCN(c2nc(CN3CCOCC3)cs2)CC1	none
Cn1cc2c3c(cccc31)CN(C(=O)Cc1cccc(F)c1)CC2	mHTT-CaM PPI inh 53
Nc1cc(N)nc(SCC(=O)NCc2ccccc2)n1	none
O=C(Nc1ccccc1)N1CCN(c2ccc([N+](=O)[O-])cc2)CC1	none
C=CCOc1ccc(/C=C2\SC(=N)N(c3nccs3)C2=O)cc1OCC	mHTT-CaM PPI inh 74.0
COc1ccc(N(C)C(=O)c2nc(C)n(C3CCN(S(C)(=O)=O)CC3)c2C)cc1	mHTT-CaM PPI inh 86
COc1ccccc1C(=O)NC1CCc2[nH]c3c(C)cc(Cl)cc3c2C1 (centres undefined)	mHTT-CaM PPI inh 91.9
O=S(=O)(c1cccn2cnnc12)N(Cc1cccc(F)c1)c1ccc(F)cc1	mHTT-CaM PPI inh 50.7
COc1ccc(-c2nccc(C3CCCN(C(=O)c4ccccc4C)C3)n2)cc1 (centres undefined)	none
COC(=O)C(C)Oc1ccc(C=C2Oc3cc(OC)ccc3C2=O)cc1OC (centres undefined)	none
Cc1ccc(NC2=C(N3CCOCC3)C(=O)c3ccccc3C2=O)cc1	none
CCN(CC)c1ccc(NC(=O)COc2ccccc2OC)cc1	mHTT-CaM PPI inh 56.4
O=C(O)c1n[nH]nc1C(=O)O	mHTT-CaM PPI inh 62.5 (no result: Pf apPOL block)
Cc1ccnc(N2CCC(C(=O)N3CCN(c4cc(Cl)ccc4C)CC3)CC2)n1	mHTT-CaM PPI inh 88.5
COc1ccc(Nc2cc(C)c3cc(C)ccc3n2)cc1	mHTT-CaM PPI inh 56
Cn1nc(C(=O)NCc2ccc(Cl)cc2)c2c1CCN(C(=O)Cc1ccccc1)C2	mHTT-CaM PPI inh 95
Cc1[nH]n(-c2ccc([N+](=O)[O-])cc2)c(=O)c1C=NCCCN1CCCC1=O	none
CC(=O)N1CCc2sc(C(=O)NC(C)c3ccccc3)cc2C1 (centres undefined)	none
O=c1c(-c2ccc(Br)cc2)coc2cc(O)cc(O)c12	mHTT-CaM PPI inh 52.0
CC(=O)Nc1ccc(C(=O)NCc2cccc(Cl)c2)c(N2CCOCC2)c1	none
COc1ccc(Cl)cc1S(=O)(=O)N1CCN(C(=O)c2c(F)cccc2F)CC1	none
CC(C)(C)c1ccc(C(=O)NC(=S)N2CCNC(=O)C2CC(=O)OCC2CCCO2)cc1 (centres undefined)	none
O=C(/C=C/c1ccc(-c2ccc([N+](=O)[O-])cc2)o1)c1ccco1	none
Oc1ccc(I)cc1C=Nc1cc(Cl)ccc1O	none
CN(C)c1ccc(-c2nc3n(n2)C(c2ccc(F)cc2)C2=C(CCCC2=O)N3)cc1 (centres undefined)	mHTT-CaM PPI inh 50.6
Cc1ccc(NC(=O)C2CCN(c3c(C#N)cnc4ccccc34)CC2)c(C)c1	none
Cc1ccc(Cl)cc1NC(=O)CN(C)S(=O)(=O)c1cccs1	none
Brc1csc(CN2CCc3nc(N4CCOCC4)ncc3C2)c1	mHTT-CaM PPI inh 57
COc1ccc(OC)c(C=C2SC(=S)N(C(C)C(=O)O)C2=O)c1 (centres undefined)	none
O=C(Nc1ccccc1)C1C(c2ccccc2)C1(Cl)Cl (centres undefined)	none
COc1ccc(C(=O)c2ccco2)cc1	Pf apPOL block 55.8
CCCCC(=O)Nc1ccc2c(c1)CC(C(=O)NCc1ccc(F)cc1)CO2 (centres undefined)	none
CCN(CCCNC(=O)c1c(C)cc(=O)oc1C)c1cccc(C)c1	mHTT-CaM PPI inh 64
COc1ccc(-c2nc3c(c(=O)[nH]2)CCN(C(=O)c2cccc(OC)c2OC)C3)cc1	none
Cc1ccc(CNC(=O)c2ccc(Cn3nnc4ccccc4c3=O)cc2)cc1	none
COc1ccc(-c2csc(/C(C#N)=C/c3cccnc3)n2)cc1	none
COc1ccc(/C=C2/N=C(c3ccco3)OC2=O)c(OC)c1	none
COc1ccc(OCc2ccccc2)c(C(=O)C=Cc2ccc3c(c2)OCCO3)c1	none
CCc1nnc(NC(=O)c2ccc(S(=O)(=O)N3CCc4ccccc4C3)cc2)o1	mHTT-CaM PPI inh 55.0
COc1cccc(Oc2c(C)oc3cc(OC(=O)c4cc(OC)c(OC)c(OC)c4)ccc3c2=O)c1	none
Cn1ccc2c(-c3cncc4ccccc34)cc3c(c21)C1CCC3C1 (centres undefined)	mHTT-CaM PPI inh 100
N#CC1=C(N)C(C#N)(C#N)C(c2cccs2)C2CC(c3ccccc3)CC=C12 (centres undefined)	mHTT-CaM PPI inh 96.0
Cc1ccc(C)c(CN2CCCN(c3cccc(NC(=O)C4CC4)c3)C2=O)c1	none
CSc1ccc(N2CC(c3nnc(NC(=O)c4c(F)cccc4F)o3)CC2=O)cc1 (centres undefined)	none
COc1cccc(OC)c1C(=O)N1CCN(Cc2ccc([N+](=O)[O-])cc2)CC1	none
COc1ccccc1/C=C1/C(=O)N(c2cccc(Cl)c2)N=C1C	none
COc1ccc(-c2c(C)oc3cc(OC(=O)c4ccccc4OC)ccc3c2=O)cc1OC	none
CCOc1ccc(NS(=O)(=O)c2ccc3[nH]c4c(c3c2)CCCC4)cc1	mHTT-CaM PPI inh 91
COc1c(/C=C2\SC(=Nc3ccccc3)NC2=O)cccc1[N+](=O)[O-]	none
Cc1ccc(Cl)cc1N1CCN(C(=O)C2Oc3ccccc3NC2=O)CC1 (centres undefined)	mHTT-CaM PPI inh 81
CCNC(=O)N1CCCC(c2cccc(C(=O)NCc3ccc(F)c(Cl)c3)c2)C1 (centres undefined)	none
Nc1cc(C2CCN(C(=O)C3CCCO3)CC2)no1 (centres undefined)	none
OCCN(Cc1ccccc1)CC(O)COc1ccc(Cl)cc1Cl (centres undefined)	mHTT-CaM PPI inh 51
CCOC(=O)CCCNC(=O)O[C@@H]1C[C@H]2C[C@@H]1[C@H]1CCCCN1C2	mHTT-CaM PPI inh 84.7
O=[N+]([O-])c1cc(F)c(N2CCOCC2)cc1N1CCCCC1	none
Cc1ccc(CCNC(=O)CN(C)S(=O)(=O)c2ccc3[nH]c4c(c3c2)CCCC4)cc1	mHTT-CaM PPI inh 59.2
CCN(C(=O)c1coc(=O)c2ccccc12)c1cc(Cl)ccc1OC	none
COc1nn(C)cc1C(=O)Nc1nnc(SCC(=O)Nc2nc(C)cs2)s1	none
COc1ccc(NC2(c3ccc(Cl)cc3)C(=O)c3ccccc3C2=O)cc1	mHTT-CaM PPI inh 100
COc1c(C(=O)N2CCOCC2)sc2ccc(F)cc12	none
Cc1ccc(CC(=O)N2CCc3c(c(C(=O)NCc4ccc(F)cc4)nn3C)C2)cc1	mHTT-CaM PPI inh 69.4
COc1cc(CN2COc3ccc4c(c3C2)OC(=Cc2ccccc2)C4=O)cc(OC)c1OC	none
